Source: publication PMC4336329 (PLoS ONE, 2015)
Out of some 310,000 compounds screened, about 2,200 (0.71%) showed an effect of 50% or more. Effects have a minus sign here. Only a selection was taken, and strong results are over-represented in it overall.

What follows are compounds tested against human ether-à-go-go-related gene (hERG) potassium channel (human, UniProt Q12809) (assay: primary screen, population patch clamp on CHO cells stably expressing hERG; higher = less effect of the substance).
Sequence of human ether-à-go-go-related gene (hERG) potassium channel (Q12809 whole entry, looked up): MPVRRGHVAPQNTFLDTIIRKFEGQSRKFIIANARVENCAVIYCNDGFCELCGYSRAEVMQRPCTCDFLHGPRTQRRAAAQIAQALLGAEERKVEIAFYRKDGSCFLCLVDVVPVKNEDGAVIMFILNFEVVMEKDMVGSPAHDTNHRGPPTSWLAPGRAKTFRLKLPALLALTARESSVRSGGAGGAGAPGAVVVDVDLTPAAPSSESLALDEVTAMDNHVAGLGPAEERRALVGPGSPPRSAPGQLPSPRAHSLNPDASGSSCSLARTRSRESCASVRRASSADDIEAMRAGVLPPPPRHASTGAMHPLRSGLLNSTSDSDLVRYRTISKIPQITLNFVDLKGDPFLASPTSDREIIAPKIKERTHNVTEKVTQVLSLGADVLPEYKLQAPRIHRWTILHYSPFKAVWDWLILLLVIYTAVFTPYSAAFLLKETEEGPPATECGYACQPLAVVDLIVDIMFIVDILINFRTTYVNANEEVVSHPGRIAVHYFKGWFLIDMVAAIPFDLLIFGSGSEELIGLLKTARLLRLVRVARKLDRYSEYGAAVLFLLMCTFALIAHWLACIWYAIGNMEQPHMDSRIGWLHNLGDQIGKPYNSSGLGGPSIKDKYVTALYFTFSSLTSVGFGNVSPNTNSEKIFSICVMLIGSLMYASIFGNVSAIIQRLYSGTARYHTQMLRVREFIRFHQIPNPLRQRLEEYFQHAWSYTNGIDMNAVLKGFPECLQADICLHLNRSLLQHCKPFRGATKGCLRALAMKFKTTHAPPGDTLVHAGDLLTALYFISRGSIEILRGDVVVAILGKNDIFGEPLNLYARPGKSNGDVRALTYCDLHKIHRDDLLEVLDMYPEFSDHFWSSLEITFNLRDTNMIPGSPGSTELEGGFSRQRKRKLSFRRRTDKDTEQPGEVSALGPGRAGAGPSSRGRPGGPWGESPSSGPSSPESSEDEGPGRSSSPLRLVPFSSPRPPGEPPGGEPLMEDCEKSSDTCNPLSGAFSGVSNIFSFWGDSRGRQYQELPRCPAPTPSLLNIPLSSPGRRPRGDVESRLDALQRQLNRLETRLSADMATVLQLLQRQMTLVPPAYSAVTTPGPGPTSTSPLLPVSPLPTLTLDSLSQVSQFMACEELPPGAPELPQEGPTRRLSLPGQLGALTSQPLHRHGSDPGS

SMILES | hERG current change (%, negative = inhibition) at 1uM [%]
C[n+]1c2n(c3ccccc31)N=C(c1ccc(-c3ccccc3)cc1)CS2.[Br-] | -39
COc1ccc(C(=O)N2CCN(c3ccccc3Cl)CC2)cc1S(=O)(=O)NC1CC1 | 7.63
Cc1ccc(NC(=O)c2cc(C)on2)cc1 | 6.42
OC(CCCN1CCC(O)(c2ccc(Cl)cc2)CC1)c1ccc(F)cc1 (centres unmarked) | -72.7
CN(C)CCN(C(=O)CN1C(=O)c2ccccc2C1=O)c1nc2cc3c(cc2s1)OCO3.Cl | 7.04
COc1ccc(Nc2nc(N)nc(CN3CCN(c4ccccn4)CC3)n2)cc1 | -37.1
COc1ccc(C(CCN2CCCCC2)c2c(O)cc(OC)cc2OC)cc1 (centres unmarked) | -71.3
COCCNC(=S)Nc1ccc2nc(N3CCOCC3)cc(C)c2c1 | 14.9
c1ccc(-n2c(-c3ccco3)nnc2-c2ccco2)cc1 | 5.9
O=C(Nc1ccc(-c2nc3ccccc3o2)cc1)c1cc(-n2cnnc2)ccc1Cl | 6.74
COc1ccc(C(=O)/C=C/c2cn(CN3CCN(C)CC3)c3ccccc23)cc1 | -3.29
CCOc1ccccc1CN1CCC(CO)(CCOc2ccccc2)CC1 | -66.8
CCOC(=O)c1c(C)[nH]c(N=Nc2cccc(OC)c2)c1C | 6.77
COc1ccc(N2CCN(CCCNC(=O)Nc3ccccc3)CC2)cc1 | -50.5
Cc1ccccc1OCC(O)CN1CCCCC1.Cl (centres unmarked) | 16.2
COc1ccc(NC(=O)CN2CCC(C)CC2)cc1 | -0.0667
O=C(CN1CCOCC1)NCC(=O)Nc1ccc(Br)cc1C(=O)c1ccccc1 | -20
Cc1ccc(Nc2nc(N)nc(CN3CCN(Cc4ccc5c(c4)OCO5)CC3)n2)cc1 | -53.4
CCCNc1c(NS(=O)(=O)c2ccc(C(C)(C)C)cc2)c(=O)oc2ccccc12 | 9.75

SMILES | hERG current change (%, negative = inhibition) at 1uM [%]
O=C(CN1CCC(O)(c2ccc(F)cc2)CC1)NCc1ccc(F)cc1 | -0.396
Fc1ccc(Cn2nnnc2C(c2cccs2)N2CCN(C3CCCCC3)CC2)cc1 (centres unmarked) | -51.6
COc1ccc(/C=C/CN2CCN(Cc3ccc(F)cc3)C(CCO)C2)cc1 (centres unmarked) | -3.48
NS(=O)(=O)c1ccc(CCNC(=O)c2cc([N+](=O)[O-])ccc2N2CCOCC2)cc1 | -6.06
OCCC1CN(Cc2cccn2-c2cccnc2)CCN1Cc1ccc(F)cc1 (centres unmarked) | -21.4
O=C(Nc1ccnn1C1CCN(Cc2ccccc2F)CC1)C1CCCC1 | -6.15
CCOC(=O)c1ccc2c(c1)n(CCO)c(C)[n+]2CC.[I-] | 6.24
COc1ccc(CN2CCC(n3nccc3NC(=O)c3cccc(F)c3)CC2)cc1O | -81.5
c1ccc2c(N3CCCCC3)nc(N3CCCCC3)nc2c1 | -3.29
O=C(CCN1CCCCC1)Nc1ccc(Cl)cc1C(=O)c1ccccc1 | -42.9
O=C(CN1CCOCC1)Nc1ccc([N+](=O)[O-])cc1Br | -11.7
CC(C)OP(=O)(OC(C)C)C(Nc1ccccc1)c1cccc([N+](=O)[O-])c1 (centres unmarked) | 12
COc1ccc(CC2(CO)CCN(Cc3cnn(-c4ccccc4)c3)CC2)cc1 | -57.2
CCN(CC)CCSc1nnc2c3cc(F)ccc3n(Cc3ccccc3)c2n1 | -53.8
CS(=O)(=O)Nc1ccccc1C(=O)NCc1ccco1 | 1.75
CC(C)Oc1cccc(C(=O)C2CCCN(C(=O)CCc3cnn(C)c3)C2)c1 (centres unmarked) | 10.7
CSCCC(=O)N(C)CC1CCN(CCc2cccc(C(F)(F)F)c2)CC1 | -27.3
Cc1ccc(C)c(OCC(O)CN2CCC(Cc3ccccc3)CC2)c1.Cl (centres unmarked) | -43.1
COc1cccc(NC(=O)CN(C)C(=O)c2ccc(NC3CC3)c([N+](=O)[O-])c2)c1 | -40.8

SMILES | hERG current change (%, negative = inhibition) at 1uM [%]
CC(C)c1csc(CN2CCC(N3CCC(C(=O)NCC4CCCO4)CC3)CC2)n1 (centres unmarked) | 9.96
COc1cccc(CCc2nnc(N)s2)c1 | 13.2
CCOC(=O)C1(Cc2cccc(OC)c2)CCN(Cc2cccn2-c2nccs2)CC1 | -77.7
CC(=O)c1c(C(C)=O)c(C)n(C(c2ccccc2)c2ccccc2)c1C | -4.36
Cc1ccccc1NC(=O)CCN1CCN(C/C=C/c2ccccc2)CC1 | -72
COc1cccc(N2CCN(C(=O)c3nc4nc(C)cc(C)n4n3)CC2)c1 | 8.37
COc1ccc(CCNC(=O)CN(C2CCCCC2)S(C)(=O)=O)cc1 | 4.21
CC(NC(=O)c1ccccc1F)C(=O)O (centres unmarked) | 16.8
COc1ccc(NC(=S)N(CCCN2CCCC2)Cc2cccs2)cc1 | -7.06
Cc1nc2ccccc2c2oc(C(=O)N3CCN(C(=O)c4ccco4)CC3)cc12 | -23.2
CCOC(=O)C1(Cc2ccccc2)CCN(Cc2cccc(OC)c2O)CC1 | -31
O=C(CN1C(=O)CSC1=O)N1CCCC(Nc2ccc(F)cc2)C1 (centres unmarked) | 11.5
OCCC1CN(C2CCN(c3ccccc3F)CC2)CCN1Cc1ccccc1 (centres unmarked) | -1.66
COc1cc(C(C)=O)ccc1OCCN1CCC(Cc2ccccc2)CC1.O=C(O)C(=O)O | -93.3
c1ccc2[nH]c(NCCCN3CCOCC3)nc2c1 | 14.6
Cc1nc(NCCc2ccc(S(N)(=O)=O)cc2)c2c3c(sc2n1)CCC3 | 11.8
CC(=O)N1CCN(CCN=CC2=C(O)CC(c3ccco3)CC2=O)CC1 (centres unmarked) | 2.39
COc1ccc(-n2nnnc2SCC(=O)Nc2nnc(C)s2)cc1OC | -7.62
